# Assay results: article PMC7862700, “An all-to-all approach to the identification of sequence-specific readers for epigenetic DNA modifications on cytosine”
# Columns and labels:
# Assay in all cases: DAPPL (digital affinity profiling via proximity ligation, sequencing); 10 mM Tris-HCl pH 7.5, 50 mM NaCl, 1 mM DTT, 4% glycerol, room temperature, 30 min; GST-TFs on glutathione beads, 16-mer random dsDNA library, 0.1% formaldehyde crosslink after washing; high values mean tight binding
# FLI1 = target: T1, FLI1 (Homo sapiens, UniProt Q01543 1-452); conditions: protein: recombinant; tags: N-terminal GST; dsDNA, one strand shown
# T1 sequence: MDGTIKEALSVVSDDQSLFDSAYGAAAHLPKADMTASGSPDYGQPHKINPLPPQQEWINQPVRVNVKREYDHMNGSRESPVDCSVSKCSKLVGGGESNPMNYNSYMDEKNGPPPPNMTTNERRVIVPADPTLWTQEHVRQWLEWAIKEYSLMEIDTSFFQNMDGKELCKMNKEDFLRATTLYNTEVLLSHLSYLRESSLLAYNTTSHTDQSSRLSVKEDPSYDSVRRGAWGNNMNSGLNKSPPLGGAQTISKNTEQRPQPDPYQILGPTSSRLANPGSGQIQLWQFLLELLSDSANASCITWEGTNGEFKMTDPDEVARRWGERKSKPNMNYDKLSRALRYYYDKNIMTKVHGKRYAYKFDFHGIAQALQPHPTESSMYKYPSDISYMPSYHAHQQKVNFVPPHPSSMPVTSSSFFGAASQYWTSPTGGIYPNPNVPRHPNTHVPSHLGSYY
# Outline: (§1)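 Sequencing on an Illumina NextSeq500 followed washing, crosslinking with 0.1% formaldehyde, proximity ligation (BsaI/T4 ligase, 1 h, 37 °C) and PCR amplification of pools that had been incubated for 30 min at room temperature with 200 nmole of a random double-stranded 16-mer DNA library in Tris/NaCl/DTT/glycerol buffer. Each pool held DNA-barcoded human transcription factors, expressed in yeast as GST fusions and captured on glutathione beads, plus a tag-only sample. Binding signal is a hexamer's read frequency for a factor divided by its frequency in the tag-only sample.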
# ELK1 = target: T2, ELK1 (Homo sapiens, UniProt P19419 1-428); conditions: protein: recombinant; tags: N-terminal GST; dsDNA, one strand shown
# T2 sequence: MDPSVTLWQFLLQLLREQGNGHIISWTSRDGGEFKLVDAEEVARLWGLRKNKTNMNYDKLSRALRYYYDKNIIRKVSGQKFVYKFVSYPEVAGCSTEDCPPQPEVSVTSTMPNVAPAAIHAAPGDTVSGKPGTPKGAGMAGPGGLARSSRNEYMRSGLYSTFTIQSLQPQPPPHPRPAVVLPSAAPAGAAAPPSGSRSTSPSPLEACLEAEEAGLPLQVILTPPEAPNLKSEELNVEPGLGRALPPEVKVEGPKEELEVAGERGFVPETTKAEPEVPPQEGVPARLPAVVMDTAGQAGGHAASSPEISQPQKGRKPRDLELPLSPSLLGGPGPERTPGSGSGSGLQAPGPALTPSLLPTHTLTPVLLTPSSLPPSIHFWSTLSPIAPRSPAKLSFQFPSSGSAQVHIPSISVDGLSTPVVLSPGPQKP
# Outline: as §1
# GABPA = target: T3, GABPA (Homo sapiens, UniProt Q06546 1-454); conditions: protein: recombinant; tags: N-terminal GST; dsDNA, one strand shown
# T3 sequence: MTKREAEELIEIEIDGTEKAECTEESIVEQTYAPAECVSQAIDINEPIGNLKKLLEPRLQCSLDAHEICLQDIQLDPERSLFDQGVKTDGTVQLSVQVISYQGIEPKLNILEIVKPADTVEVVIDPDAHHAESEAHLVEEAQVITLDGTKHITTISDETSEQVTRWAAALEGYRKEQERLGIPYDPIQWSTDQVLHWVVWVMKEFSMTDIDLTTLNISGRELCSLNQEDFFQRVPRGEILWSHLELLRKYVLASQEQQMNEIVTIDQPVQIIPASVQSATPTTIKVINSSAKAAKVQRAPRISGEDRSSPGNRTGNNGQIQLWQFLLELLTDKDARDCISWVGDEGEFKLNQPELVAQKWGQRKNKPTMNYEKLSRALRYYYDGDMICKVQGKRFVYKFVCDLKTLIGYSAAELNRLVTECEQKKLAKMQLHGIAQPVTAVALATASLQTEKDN
# Outline: as §1
# ERG = target: T4, ERG (Homo sapiens, UniProt P11308 1-479); conditions: protein: recombinant; tags: N-terminal GST; dsDNA, one strand shown
# T4 sequence: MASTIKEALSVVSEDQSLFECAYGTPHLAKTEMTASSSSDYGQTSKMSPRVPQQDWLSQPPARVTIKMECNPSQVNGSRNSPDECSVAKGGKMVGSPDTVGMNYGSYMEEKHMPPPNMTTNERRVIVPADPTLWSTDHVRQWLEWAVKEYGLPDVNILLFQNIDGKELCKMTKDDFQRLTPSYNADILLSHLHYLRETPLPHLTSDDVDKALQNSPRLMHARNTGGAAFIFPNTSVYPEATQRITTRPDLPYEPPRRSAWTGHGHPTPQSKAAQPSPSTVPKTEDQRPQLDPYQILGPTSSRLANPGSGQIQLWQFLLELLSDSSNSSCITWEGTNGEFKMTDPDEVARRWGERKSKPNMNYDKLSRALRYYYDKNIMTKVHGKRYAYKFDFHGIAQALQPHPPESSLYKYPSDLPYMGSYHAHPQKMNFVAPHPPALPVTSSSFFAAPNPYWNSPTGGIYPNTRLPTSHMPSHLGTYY
# Outline: as §1
# ELF1 = ELF1 (Homo sapiens, UniProt P32519 1-619); conditions: protein: recombinant; tags: N-terminal GST; dsDNA, one strand shown
# Chain of ELF1 (P32519 whole entry): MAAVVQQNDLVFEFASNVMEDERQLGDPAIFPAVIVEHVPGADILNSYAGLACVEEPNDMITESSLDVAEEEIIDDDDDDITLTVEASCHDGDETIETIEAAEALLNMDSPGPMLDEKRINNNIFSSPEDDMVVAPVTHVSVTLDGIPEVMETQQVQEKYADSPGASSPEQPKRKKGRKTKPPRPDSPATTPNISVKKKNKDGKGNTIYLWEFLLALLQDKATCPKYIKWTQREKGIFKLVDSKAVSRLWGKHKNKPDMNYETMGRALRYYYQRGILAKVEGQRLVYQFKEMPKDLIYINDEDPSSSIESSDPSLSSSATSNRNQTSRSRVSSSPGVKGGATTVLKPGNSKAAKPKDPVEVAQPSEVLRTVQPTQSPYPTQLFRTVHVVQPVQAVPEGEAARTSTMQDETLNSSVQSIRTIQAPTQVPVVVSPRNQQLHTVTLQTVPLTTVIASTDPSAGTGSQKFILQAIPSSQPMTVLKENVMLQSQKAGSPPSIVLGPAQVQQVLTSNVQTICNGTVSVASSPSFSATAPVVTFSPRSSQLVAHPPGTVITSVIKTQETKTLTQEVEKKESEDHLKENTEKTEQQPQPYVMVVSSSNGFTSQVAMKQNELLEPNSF
# Outline: as §1
# EHF = target: T5, EHF (Homo sapiens, UniProt Q9NZC4 1-300); conditions: protein: recombinant; tags: N-terminal GST; dsDNA, one strand shown
# T5 sequence: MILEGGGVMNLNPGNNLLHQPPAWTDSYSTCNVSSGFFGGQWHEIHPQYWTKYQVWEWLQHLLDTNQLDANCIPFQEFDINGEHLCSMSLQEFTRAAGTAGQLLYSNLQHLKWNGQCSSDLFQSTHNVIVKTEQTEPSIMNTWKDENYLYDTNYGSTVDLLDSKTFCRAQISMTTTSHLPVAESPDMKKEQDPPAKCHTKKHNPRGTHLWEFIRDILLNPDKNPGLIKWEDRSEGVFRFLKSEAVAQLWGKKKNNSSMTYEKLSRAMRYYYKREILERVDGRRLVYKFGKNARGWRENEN
# Outline: as §1
# SPI1 = SPI1 (Homo sapiens, UniProt P17947 1-270); conditions: protein: recombinant; tags: N-terminal GST; dsDNA, one strand shown
# Outline: as §1
# SPIB = SPIB (Homo sapiens, UniProt Q01892 1-262); conditions: protein: recombinant; tags: N-terminal GST; dsDNA, one strand shown
# Chain of SPIB (Q01892 whole entry): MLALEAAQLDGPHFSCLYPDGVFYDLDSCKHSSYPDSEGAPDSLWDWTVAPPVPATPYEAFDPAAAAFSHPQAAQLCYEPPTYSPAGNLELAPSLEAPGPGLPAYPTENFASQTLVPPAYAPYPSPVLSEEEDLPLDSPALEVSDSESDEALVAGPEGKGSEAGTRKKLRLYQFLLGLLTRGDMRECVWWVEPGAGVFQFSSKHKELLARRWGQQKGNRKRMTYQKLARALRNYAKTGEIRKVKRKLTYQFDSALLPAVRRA
# Outline: as §1
# ELK3 = target: T6, ELK3 (Homo sapiens, UniProt P41970 1-407); conditions: protein: recombinant; tags: N-terminal GST; dsDNA, one strand shown
# T6 sequence: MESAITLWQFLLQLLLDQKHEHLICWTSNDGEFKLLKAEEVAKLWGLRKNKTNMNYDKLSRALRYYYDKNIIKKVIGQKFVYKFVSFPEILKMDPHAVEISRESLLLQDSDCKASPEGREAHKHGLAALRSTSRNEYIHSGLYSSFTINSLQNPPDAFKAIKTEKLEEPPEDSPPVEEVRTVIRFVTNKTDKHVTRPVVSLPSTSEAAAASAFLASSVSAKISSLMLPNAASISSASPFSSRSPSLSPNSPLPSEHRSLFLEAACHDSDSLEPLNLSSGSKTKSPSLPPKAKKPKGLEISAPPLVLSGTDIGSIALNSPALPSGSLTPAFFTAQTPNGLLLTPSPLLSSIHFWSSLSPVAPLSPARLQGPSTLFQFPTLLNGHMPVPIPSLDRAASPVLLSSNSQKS
# Outline: as §1
# FEV = target: T7, FEV (Homo sapiens, UniProt Q99581 1-238); conditions: protein: recombinant; tags: N-terminal GST; dsDNA, one strand shown
# T7 sequence: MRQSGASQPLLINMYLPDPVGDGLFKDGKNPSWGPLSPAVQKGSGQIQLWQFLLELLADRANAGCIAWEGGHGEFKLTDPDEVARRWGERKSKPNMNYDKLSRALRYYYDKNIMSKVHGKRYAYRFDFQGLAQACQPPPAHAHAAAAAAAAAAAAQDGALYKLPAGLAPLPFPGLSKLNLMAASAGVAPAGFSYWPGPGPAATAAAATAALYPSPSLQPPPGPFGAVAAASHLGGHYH
# Outline: as §1
# ETV5 = ETV5 (Homo sapiens, UniProt P41161 1-510); conditions: protein: recombinant; tags: N-terminal GST; dsDNA, one strand shown
# Chain of ETV5 (P41161 whole entry): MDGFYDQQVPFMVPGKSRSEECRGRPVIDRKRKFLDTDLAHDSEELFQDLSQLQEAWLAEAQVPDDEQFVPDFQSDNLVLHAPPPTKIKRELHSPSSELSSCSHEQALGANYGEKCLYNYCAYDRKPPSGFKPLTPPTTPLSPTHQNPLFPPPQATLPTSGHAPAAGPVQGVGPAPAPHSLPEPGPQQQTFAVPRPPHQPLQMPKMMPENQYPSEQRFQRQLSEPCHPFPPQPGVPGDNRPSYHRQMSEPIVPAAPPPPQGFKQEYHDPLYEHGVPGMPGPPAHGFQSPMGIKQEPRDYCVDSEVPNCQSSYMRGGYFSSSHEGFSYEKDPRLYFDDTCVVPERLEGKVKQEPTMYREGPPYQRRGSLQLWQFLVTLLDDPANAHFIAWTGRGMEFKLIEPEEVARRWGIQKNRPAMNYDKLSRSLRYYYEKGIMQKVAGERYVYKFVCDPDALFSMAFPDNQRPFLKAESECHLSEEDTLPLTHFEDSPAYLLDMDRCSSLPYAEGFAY
# Outline: as §1
# HSF1 = HSF1 (Homo sapiens, UniProt Q00613 1-529); conditions: protein: recombinant; tags: N-terminal GST; chain copies: 3; dsDNA, one strand shown
# Chain of HSF1 (Q00613 whole entry): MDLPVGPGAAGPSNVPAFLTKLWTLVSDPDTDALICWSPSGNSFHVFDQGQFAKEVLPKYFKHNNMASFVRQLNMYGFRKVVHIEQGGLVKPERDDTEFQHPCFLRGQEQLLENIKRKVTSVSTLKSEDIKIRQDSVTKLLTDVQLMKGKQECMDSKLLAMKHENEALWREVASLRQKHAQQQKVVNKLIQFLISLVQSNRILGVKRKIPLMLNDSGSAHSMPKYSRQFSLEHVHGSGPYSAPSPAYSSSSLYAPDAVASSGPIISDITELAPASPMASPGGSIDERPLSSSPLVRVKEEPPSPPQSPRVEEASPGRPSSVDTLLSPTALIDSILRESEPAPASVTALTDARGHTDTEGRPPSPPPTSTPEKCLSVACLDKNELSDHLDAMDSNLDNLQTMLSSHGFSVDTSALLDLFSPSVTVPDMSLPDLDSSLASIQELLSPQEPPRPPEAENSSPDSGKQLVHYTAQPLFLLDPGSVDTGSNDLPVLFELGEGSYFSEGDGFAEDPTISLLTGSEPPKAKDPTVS
# Outline: as §1
# SPIC = target: T8, SPIC (Homo sapiens, UniProt Q8N5J4 1-248); conditions: protein: recombinant; tags: N-terminal GST; dsDNA, one strand shown
# T8 sequence: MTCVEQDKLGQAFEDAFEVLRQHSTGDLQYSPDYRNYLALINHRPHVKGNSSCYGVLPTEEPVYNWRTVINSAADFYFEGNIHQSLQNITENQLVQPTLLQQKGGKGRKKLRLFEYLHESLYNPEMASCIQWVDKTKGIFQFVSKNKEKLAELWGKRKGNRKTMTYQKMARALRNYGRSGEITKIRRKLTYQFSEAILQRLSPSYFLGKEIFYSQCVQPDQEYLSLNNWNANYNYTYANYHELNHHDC
# Outline: as §1
# ELF4 = ELF4 (Homo sapiens, UniProt Q99607 1-663); conditions: protein: recombinant; tags: N-terminal GST; dsDNA, one strand shown
# Chain of ELF4 (Q99607 whole entry): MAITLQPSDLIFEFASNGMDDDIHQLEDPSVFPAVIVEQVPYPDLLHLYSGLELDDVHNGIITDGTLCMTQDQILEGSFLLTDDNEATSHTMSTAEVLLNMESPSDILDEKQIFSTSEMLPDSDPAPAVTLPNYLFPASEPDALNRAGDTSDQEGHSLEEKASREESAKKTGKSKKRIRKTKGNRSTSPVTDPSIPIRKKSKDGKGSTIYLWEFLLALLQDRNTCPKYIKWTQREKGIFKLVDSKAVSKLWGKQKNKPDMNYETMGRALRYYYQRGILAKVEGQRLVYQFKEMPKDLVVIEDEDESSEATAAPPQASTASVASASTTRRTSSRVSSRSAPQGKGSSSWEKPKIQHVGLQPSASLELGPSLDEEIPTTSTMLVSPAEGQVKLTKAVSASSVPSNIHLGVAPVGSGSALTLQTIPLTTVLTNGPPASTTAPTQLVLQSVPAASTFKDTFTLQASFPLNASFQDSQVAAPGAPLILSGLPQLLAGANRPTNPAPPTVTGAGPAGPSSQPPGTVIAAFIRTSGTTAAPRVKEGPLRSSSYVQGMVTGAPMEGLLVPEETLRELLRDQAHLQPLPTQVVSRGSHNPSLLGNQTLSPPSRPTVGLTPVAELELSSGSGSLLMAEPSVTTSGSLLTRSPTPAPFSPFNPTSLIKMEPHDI
# Outline: as §1
# ELK4 = target: T9, ELK4 (Homo sapiens, UniProt P28324-2 1-405); conditions: protein: recombinant; tags: N-terminal GST; dsDNA, one strand shown
# T9 sequence: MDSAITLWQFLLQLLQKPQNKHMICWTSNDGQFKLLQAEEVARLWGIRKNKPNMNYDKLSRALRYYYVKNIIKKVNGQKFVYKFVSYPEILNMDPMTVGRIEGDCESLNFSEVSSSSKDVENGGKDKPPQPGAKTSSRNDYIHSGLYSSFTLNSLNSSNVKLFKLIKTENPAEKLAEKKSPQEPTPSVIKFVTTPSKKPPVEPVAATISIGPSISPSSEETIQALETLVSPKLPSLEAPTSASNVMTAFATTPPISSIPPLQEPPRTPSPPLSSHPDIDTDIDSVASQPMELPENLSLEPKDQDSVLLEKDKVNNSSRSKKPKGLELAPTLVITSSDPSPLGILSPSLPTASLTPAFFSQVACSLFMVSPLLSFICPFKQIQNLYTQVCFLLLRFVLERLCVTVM
# Outline: as §1
# ETV2 = target: T10, ETV2 (Homo sapiens, UniProt O00321 1-342); conditions: protein: recombinant; tags: N-terminal GST; dsDNA, one strand shown
# T10 sequence: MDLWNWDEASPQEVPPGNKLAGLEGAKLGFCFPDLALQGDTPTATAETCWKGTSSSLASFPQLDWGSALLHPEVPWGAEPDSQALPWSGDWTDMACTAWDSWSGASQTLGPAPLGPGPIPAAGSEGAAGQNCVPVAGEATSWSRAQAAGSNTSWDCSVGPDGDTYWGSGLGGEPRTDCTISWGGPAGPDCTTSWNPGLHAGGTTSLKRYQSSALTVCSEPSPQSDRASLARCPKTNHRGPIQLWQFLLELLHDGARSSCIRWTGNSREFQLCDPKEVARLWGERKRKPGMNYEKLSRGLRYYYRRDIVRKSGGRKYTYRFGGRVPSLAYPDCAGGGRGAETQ
# Outline: as §1
# ELF3 = target: T11, ELF3 (Homo sapiens, UniProt P78545 1-371); conditions: protein: recombinant; tags: N-terminal GST; dsDNA, one strand shown
# T11 sequence: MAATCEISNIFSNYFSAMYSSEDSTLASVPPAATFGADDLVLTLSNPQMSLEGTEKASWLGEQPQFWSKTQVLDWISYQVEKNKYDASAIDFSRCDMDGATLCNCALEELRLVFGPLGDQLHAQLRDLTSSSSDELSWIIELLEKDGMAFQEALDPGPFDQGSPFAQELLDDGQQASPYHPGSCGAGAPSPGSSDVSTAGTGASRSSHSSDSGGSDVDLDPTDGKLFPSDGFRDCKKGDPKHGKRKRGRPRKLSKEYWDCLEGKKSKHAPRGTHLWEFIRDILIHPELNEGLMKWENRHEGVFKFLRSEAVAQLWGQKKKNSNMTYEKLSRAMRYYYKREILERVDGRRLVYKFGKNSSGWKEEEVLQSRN
# Outline: as §1
# CRX = CRX (Homo sapiens, UniProt O43186 1-299); conditions: protein: recombinant; tags: N-terminal GST; dsDNA, one strand shown
# Chain of CRX (O43186 whole entry): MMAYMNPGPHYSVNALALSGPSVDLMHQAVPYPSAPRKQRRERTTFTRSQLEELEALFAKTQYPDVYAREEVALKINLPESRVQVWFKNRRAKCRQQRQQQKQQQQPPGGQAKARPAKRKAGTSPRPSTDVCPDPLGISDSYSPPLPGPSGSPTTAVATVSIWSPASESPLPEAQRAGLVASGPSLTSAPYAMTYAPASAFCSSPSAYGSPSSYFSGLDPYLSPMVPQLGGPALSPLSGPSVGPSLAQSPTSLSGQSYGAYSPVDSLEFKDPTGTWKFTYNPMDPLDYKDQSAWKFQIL
# Outline: as §1
# ETV1 = ETV1 (Homo sapiens, UniProt P50549 1-477); conditions: protein: recombinant; tags: N-terminal GST; dsDNA, one strand shown
# Chain of ETV1 (P50549 whole entry): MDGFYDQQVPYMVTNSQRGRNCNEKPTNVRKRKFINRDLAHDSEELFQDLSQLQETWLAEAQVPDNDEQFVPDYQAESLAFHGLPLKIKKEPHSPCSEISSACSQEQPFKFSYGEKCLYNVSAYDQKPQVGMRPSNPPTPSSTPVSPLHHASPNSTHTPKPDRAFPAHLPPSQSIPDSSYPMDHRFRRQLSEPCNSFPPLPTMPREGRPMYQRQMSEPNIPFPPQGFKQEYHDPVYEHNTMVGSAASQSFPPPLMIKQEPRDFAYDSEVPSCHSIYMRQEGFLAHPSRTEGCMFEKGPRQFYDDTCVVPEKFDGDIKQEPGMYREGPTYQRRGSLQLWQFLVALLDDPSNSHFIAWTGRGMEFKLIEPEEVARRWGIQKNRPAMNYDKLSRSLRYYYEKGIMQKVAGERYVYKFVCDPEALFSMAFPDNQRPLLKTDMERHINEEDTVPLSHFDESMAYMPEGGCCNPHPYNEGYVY
# Outline: as §1
sequence,measurement,setting,value
AAGTAT,binding signal,FLI1,"1.44 fold enrichment (6-mer frequency, TF over GST control)"
same,binding signal,ELK1,"1.4 fold enrichment (6-mer frequency, TF over GST control)"
same,binding signal,GABPA,"1.4 fold enrichment (6-mer frequency, TF over GST control)"
same,binding signal,ERG,"1.42 fold enrichment (6-mer frequency, TF over GST control)"
same,binding signal,ELF1,"1.36 fold enrichment (6-mer frequency, TF over GST control)"
same,binding signal,EHF,"1.43 fold enrichment (6-mer frequency, TF over GST control)"
same,binding signal,SPI1,"1.36 fold enrichment (6-mer frequency, TF over GST control)"
same,binding signal,SPIB,"1.48 fold enrichment (6-mer frequency, TF over GST control)"
same,binding signal,ELK3,"1.46 fold enrichment (6-mer frequency, TF over GST control)"
same,binding signal,FEV,"1.34 fold enrichment (6-mer frequency, TF over GST control)"
same,binding signal,ETV5,"1.38 fold enrichment (6-mer frequency, TF over GST control)"
same,binding signal,HSF1,"1.38 fold enrichment (6-mer frequency, TF over GST control)"
same,binding signal,SPIC,"1.49 fold enrichment (6-mer frequency, TF over GST control)"
same,binding signal,ELF4,"1.4 fold enrichment (6-mer frequency, TF over GST control)"
same,binding signal,ELK4,"1.31 fold enrichment (6-mer frequency, TF over GST control)"
same,binding signal,ETV2,"1.42 fold enrichment (6-mer frequency, TF over GST control)"
same,binding signal,ELF3,"1.35 fold enrichment (6-mer frequency, TF over GST control)"
same,binding signal,CRX,"1.57 fold enrichment (6-mer frequency, TF over GST control)"
same,binding signal,ETV1,"1.44 fold enrichment (6-mer frequency, TF over GST control)"
